Measured values published in PubChem BioAssay.
Activity calls are given as the source filed them.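 How the source made its calls, unless noted: active means NADPH fluorescence slope more negative than the mean of all samples by about 3 SD, 99.7% confidence; inactive means the rest.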

Key:
[1] = inhibitors of TNFa-induced NFkB p65 translocation, primary screen, imaging, HUVEC, MLSMR starter and 10KST1 sets (AID 438;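 active means inhibition above 20% together with a positive visual image hit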;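 further: compound added about 3h40 before a 20 min TNFalpha stimulation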;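 on inhibition: signal is the nuclear over cytoplasmic p65 intensity ratio per well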); conditions: HUVEC TNFa-induced p65 nuclear translocation; cell count: measured here: nuclei count (cytotoxicity indicator), at 2.08 µM; inhibition: at 2 µM, stronger effect = higher value, 0% TNFa-plus-vehicle, 100% no-TNFa wells
[2] = reduction of polyQ htt aggregates in cells – imaging, exon1htt(103Q)mCFP cells, high-content imaging, primary screen (AID 483;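 active means visual image review flags a hit and inhibition of aggregation exceeds 20%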;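 further: compound exposure lasted 3 days before fixation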;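 on nuclei count: percent of the per-plate median nuclei count of sample wells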); conditions: exon1htt(103Q)mCFP cell line, aggregate imaging, at 2 µM; inhibition of aggregation: stronger effect = higher value; nuclei count: measured here: cell count, toxicity
[3] = endothelial E-selectin expression blockers – imaging, HUVEC, immunofluorescence, MLSMR starter and 10KST1 sets, primary screen (AID 487;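 active means visually confirmed hit in the image check and inhibition above 20%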;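 on inhibition: signal is fraction of cell area covered by stained E-selectin grains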;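 on nuclei count: 100% = median nuclei count of all wells on the same plate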); conditions: HUVEC TNFalpha-induced E-selectin immunofluorescence imaging, at 2 µM; inhibition: stronger effect = higher value; nuclei count: measured here: cell number, toxicity
[4] = molecular target: Voltage-gated potassium channel subunit beta-2 (Rattus norvegicus) (UniProt P62483); experiment: inhibitors of rat Kvbeta2 reductase activity – biochemical, NADPH fluorescence, primary screen (AID 622;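 active means fluorescence slope higher than the sample average by over 3 SD, cut at about -0.22 in these data, passing the limit was not always enough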;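 further: slope of raw intensity against log time taken from 70 to 1610 s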); conditions: recombinant KvBeta, 4-cyanobenzaldehyde reduction, at 10 µM, stronger effect = higher value
Chain of Voltage-gated potassium channel subunit beta-2 (Rattus norvegicus) (P62483 whole entry, looked up): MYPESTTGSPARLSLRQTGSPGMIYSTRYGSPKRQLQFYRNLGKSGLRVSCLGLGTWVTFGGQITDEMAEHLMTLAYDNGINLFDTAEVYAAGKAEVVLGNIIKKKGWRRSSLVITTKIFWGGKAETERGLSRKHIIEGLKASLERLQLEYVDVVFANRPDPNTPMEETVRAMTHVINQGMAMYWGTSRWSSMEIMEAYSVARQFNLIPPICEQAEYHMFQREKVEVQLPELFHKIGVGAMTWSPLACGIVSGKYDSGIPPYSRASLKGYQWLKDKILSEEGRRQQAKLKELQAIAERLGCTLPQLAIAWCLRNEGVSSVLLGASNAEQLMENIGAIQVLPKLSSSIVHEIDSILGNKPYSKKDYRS

[5] = molecular target: Voltage-gated potassium channel subunit beta-2 (Rattus norvegicus) (UniProt P62483); experiment: enhancers of rat Kvbeta2 NADPH turnover – biochemical, NADPH fluorescence, primary screen (AID 623); conditions: Recombinant KvBeta, NADPH fluorescence decrease slope, 10 min; at 10 µM; stronger effect = lower value;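 further: fluorescence intensity change per second fitted from 20 to 320 s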
[6] = molecular target: Alpha-2C adrenergic receptor (Homo sapiens) (UniProt P18825); experiment: compounds altering alpha2C-coupled GIRK flux – cell-based, HEK293 alpha2C/GIRK1/2, thallium flux, primary screen (AID 624;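 active means fluorescence slope after compound addition differing from the mean of all screened samples at 99.7% confidence, in either direction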;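 further: slope of fluorescence ratio to pre-addition baseline per second over 15 to 24 s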); conditions: thallium flux BTC fluorescence, at 10 µM, actives lie on both sides
Chain of Alpha-2C adrenergic receptor (Homo sapiens) (P18825 whole entry, looked up): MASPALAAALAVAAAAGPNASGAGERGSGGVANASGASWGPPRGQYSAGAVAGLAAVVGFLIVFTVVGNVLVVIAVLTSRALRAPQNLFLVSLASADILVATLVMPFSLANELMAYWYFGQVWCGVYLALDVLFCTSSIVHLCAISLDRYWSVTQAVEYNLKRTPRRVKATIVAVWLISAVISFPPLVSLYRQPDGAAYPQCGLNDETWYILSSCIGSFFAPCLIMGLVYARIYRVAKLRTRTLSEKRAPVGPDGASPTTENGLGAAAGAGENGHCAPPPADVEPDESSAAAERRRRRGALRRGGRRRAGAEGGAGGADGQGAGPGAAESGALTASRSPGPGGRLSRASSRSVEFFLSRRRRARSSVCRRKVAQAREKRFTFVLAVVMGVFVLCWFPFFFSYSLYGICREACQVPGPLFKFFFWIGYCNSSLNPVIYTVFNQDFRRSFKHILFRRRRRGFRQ

[7] = blockers of RIG-like receptor reporter activation – cell-based, Sendai virus stimulus, luciferase, 10K MLSCN set, TLR/RLR signaling modifier project, primary screen (AID 602276;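 active means inhibition at or above 50% at 10 µM; inactive means inhibition below 50%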;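 further: firefly luciferase from ISG56 promoter only with Renilla not read in this screen; 0% = Sendai virus plus DMSO and 100% = medium plus DMSO without virus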); conditions: HEK293 RL24 IRF3 luciferase reporter, at 10 µM, stronger effect = higher value
[8] = TLR3 IRF3 reporter activation blockers – cell-based, poly I:C stimulus, luciferase, 10K MLSCN set, primary screen (AID 602277;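 active means inhibition of the reporter signal at or above 50%; inactive means inhibition below 50%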); conditions: HEK293-TLR3 RL24 IRF3 luciferase reporter, at 10 µM, stronger effect = higher value

Row | Compound | cell count [1] | inhibition [1] | inhibition of aggregation [2] | nuclei count [2] [%] | inhibition [3] | nuclei count [3] [%] | fluorescence slope [4] | NADPH fluorescence slope [5] | slope [6] | inhibition [7] | inhibition [8]
1 | N#CC1=C(SCC(=O)c2cc3ccccc3oc2=O)NC(=O)C(C#N)C12CCCC2 (stereo unspecified) | 639 | -36.2% (inactive) | 14.2% (inactive) | 104 | -47.7% (inactive) | 123 | -0.493 (inactive) | -5.2e-05 (inactive) | 0.00421 (inactive) | 23% (inactive) | 31.4% (inactive)
2 | Cc1nc2ccc(S(=O)(=O)NCC(=O)N3CCc4ccccc4C3)cc2s1 | 439 | 2.7% (inactive) | 1.5% (inactive) | 91.2 | -4.9% (inactive) | 119 | -0.563 (inactive) | 3.2e-05 (inactive) | 0.00627 (inactive) | -4.3% (inactive) | -28.9% (inactive)
3 | Cc1ccsc1C(C(=O)NC1CCCCC1)N(C(=O)Cc1cccs1)C1CC1 (stereo unspecified) | 500 | 0% (inactive) | 16.1% (inactive) | 86.8 | -62.9% (inactive) | 94.1 | -0.35 (inactive) | -4.8e-05 (inactive) | 0.00468 (inactive) | 15.2% (inactive) | 36% (inactive)
4 | COc1ccc(C(O)C(CN2CCOCC2)c2ccccc2)cc1F (stereo unspecified) | 337 | -1.6% (inactive) | -2.1% (inactive) | 102 | -20.8% (inactive) | 104 | -0.493 (inactive) | 1.8e-06 (inactive) | 0.0062 (inactive) | 13.7% (inactive) | 17.9% (inactive)
5 | Cc1ccc(/C=c2\s/c(=C(/C#N)C(=O)N3CCCC3)n(Cc3ccco3)c2=O)s1 | 627 | 2.8% (inactive) | -17.3% (inactive) | 101 | -28.1% (inactive) | 136 | -0.59 (inactive) | 2e-05 (inactive) | 0.00315 (inactive) | 16.4% (inactive) | -21.1% (inactive)
6 | COC(=O)c1ccc(CNC(=O)CSc2nc3sc(C)c(C)c3c(=O)n2C)o1 | 319 | 3.3% (inactive) | 12.1% (inactive) | 94.6 | 5.6% (inactive) | 95.6 | -0.434 (inactive) | -4e-05 (inactive) | 0.00252 (inactive) | -0.162% (inactive) | 29.6% (inactive)
7 | Cc1cc(C)nc(SCc2csc(N)n2)n1 | 338 | -3.6% (inactive) | -3.1% (inactive) | 81.8 | -56.8% (inactive) | 100 | -0.347 (inactive) | -4.2e-05 (inactive) | 0.00565 (inactive) | -0.264% (inactive) | -2.76% (inactive)
8 | Cn1c(=O)oc2cc(S(=O)(=O)N3CCN(c4ccccn4)CC3)ccc21 | 826 | 8% (inactive) | 24.1% (inactive) | 116 | -36.5% (inactive) | 117 | -0.577 (inactive) | -4.3e-05 (inactive) | 0.00702 (inactive) | 15% (inactive) | 31.2% (inactive)
9 | CCn1c(=O)c(=O)[nH]c2cc(C(=O)N3CCN(c4ccccc4F)CC3)ccc21 | 688 | -6.1% (inactive) | -40.8% (inactive) | 81.5 | -16.5% (inactive) | 110 | -0.594 (inactive) | -3e-05 (inactive) | 0.0083 (inactive) | 5.11% (inactive) | 6.91% (inactive)
10 | O=C(NCc1ccco1)c1ccccc1Nc1ccc(F)cc1 | 575 | -7.2% (inactive) | 47.6% (active) | 67.1 | -30.4% (inactive) | 103 | -0.308 (inactive) | -5e-05 (inactive) | 0.00433 (inactive) | 5.52% (inactive) | -2.76% (inactive)
11 | Cc1cc(Cl)ccc1OCCCC(=O)NO | 375 | 0.8% (inactive) | -15% (inactive) | 65.5 | -31.4% (inactive) | 108 | -0.31 (inactive) | -1.1e-05 (inactive) | 0.00525 (inactive) | 9.52% (inactive) | -4.29% (inactive)
12 | Fc1ccc(-n2c(Cc3ccccc3)nnc2SCc2nc(-c3cccs3)no2)cc1 | 466 | 2.5% (inactive) | 0.1% (inactive) | 86.5 | -52.5% (inactive) | 108 | -0.63 (inactive) | -4.2e-05 (inactive) | 0.00381 (inactive) | -1.69% (inactive) | 1.22% (inactive)
13 | Oc1ccc(Cl)cc1-c1cc(-c2ccccc2)n[nH]1 | 524 | -11.4% (inactive) | 26.3% (inactive) | 81.5 | -6.5% (inactive) | 80.2 | -0.557 (inactive) | -1.3e-05 (inactive) | 0.00732 (inactive) | -23.7% (inactive) | -37% (inactive)
14 | COc1ccc(C)cc1-n1nnnc1SCC(=O)Nc1cc(C)on1 | 452 | 2.5% (inactive) | -18% (inactive) | 96.7 | -330% (inactive) | 150 | -0.6 (inactive) | -3.5e-05 (inactive) | 0.00592 (inactive) | 2.92% (inactive) | 12.5% (inactive)
15 | CCN(CC)C(=O)CSc1nnc(-c2cc(OC)cc(OC)c2)o1 | 733 | 0.6% (inactive) | 10.3% (inactive) | 100 | 19.1% (inactive) | 109 | -0.413 (inactive) | -4.5e-05 (inactive) | 0.00522 (inactive) | 8.18% (inactive) | 2.13% (inactive)
16 | O=C1CC(c2cccs2)CC2=C1C(c1ccccc1)n1ncnc1N2 (stereo unspecified) | 577 | 3.1% (inactive) | 4.6% (inactive) | 90.7 | -72.5% (inactive) | 98.9 | -0.597 (inactive) | 4.2e-06 (inactive) | 0.00446 (inactive) | 13.5% (inactive) | 25.2% (inactive)
17 | COC(=O)C1(C(F)(F)F)N=C2Sc3ccccc3N2C(N2CCOCC2)=N1 (stereo unspecified) | 760 | -8.1% (inactive) | 8.1% (inactive) | 76.2 | -62.6% (inactive) | 107 | -0.54 (inactive) | -4.9e-05 (inactive) | 0.00667 (inactive) | 11.6% (inactive) | 26.4% (inactive)
18 | CC1(C)CC(=O)C2=C(C1)OC(=O)C2(NC(=O)c1cccs1)C(F)(F)F (stereo unspecified) | 607 | -8.2% (inactive) | 5.3% (inactive) | 104 | -9.5% (inactive) | 85.7 | -0.598 (inactive) | -4.5e-05 (inactive) | 0.00633 (inactive) | 1.37% (inactive) | 15.7% (inactive)
19 | CCOc1ccc(C2C(C#N)=C(N)Oc3cc(C)n(Cc4ccco4)c(=O)c32)cc1OC (stereo unspecified) | 746 | 2.4% (inactive) | 9.6% (inactive) | 74 | -11.3% (inactive) | 105 | -0.491 (inactive) | -2e-05 (inactive) | 0.00471 (inactive) | 7.22% (inactive) | 11.1% (inactive)
20 | O=C(NCc1ccccn1)c1cccs1 | 254 | 12.5% (inactive) | 2.9% (inactive) | 91.4 | -1.8% (inactive) | 95.7 | -0.479 (inactive) | -5.3e-05 (inactive) | 0.00519 (inactive) | -4.29% (inactive) | 5.52% (inactive)
21 | CCOC(=O)c1ccccc1NC(=O)CSc1nccn1C | 436 | 9.7% (inactive) | -23.9% (inactive) | 108 | -32.6% (inactive) | 108 | -0.465 (inactive) | -0.000118 (inactive) | 0.00604 (inactive) | 8.57% (inactive) | 19.3% (inactive)
22 | O=C(OCCN(CCOC(=O)c1ccncc1)S(=O)(=O)c1cccs1)c1ccncc1 | 888 | 10.8% (inactive) | -22.1% (inactive) | 110 | -180% (inactive) | 123 | -0.581 (inactive) | 1e-05 (inactive) | 0.00486 (inactive) | 7.42% (inactive) | 11.5% (inactive)
23 | O=C1c2ccccc2C(=O)N1CNc1ccccc1 | 425 | -2.7% (inactive) | -3.7% (inactive) | 112 | -144% (inactive) | 118 | -0.603 (inactive) | -1.7e-05 (inactive) | 0.00312 (inactive) | 7.68% (inactive) | -8.22% (inactive)
24 | CCOC(=O)c1c(C)oc2c1c1c(c3ccccc32)OCN(Cc2cccnc2)C1 | 499 | -2.1% (inactive) | 8.8% (inactive) | 100 | -8.4% (inactive) | 104 | -0.367 (inactive) | 1.6e-05 (inactive) | 0.00433 (inactive) | -1.25% (inactive) | 15.3% (inactive)
25 | Cc1cc(NS(=O)(=O)Cc2ccccc2)cc(C)c1OCC(=O)N1CCOCC1 | 323 | -3.3% (inactive) | -14.1% (inactive) | 86.8 | -47.7% (inactive) | 104 | -0.478 (inactive) | -4.7e-05 (inactive) | 0.00653 (inactive) | 14.5% (inactive) | 10.6% (inactive)
26 | O=S(=O)(Nc1nc2ccccc2nc1NCc1ccco1)c1cccs1 | 448 | -6.2% (inactive) | -18.2% (inactive) | 105 | -73.9% (inactive) | 120 | -0.298 (inactive) | -6.8e-05 (inactive) | 0.00495 (inactive) | 14.7% (inactive) | 14.6% (inactive)
